Only some compounds are listed: those with a hit (about 2.9% of all), similar ones and a draw of the others.
ERa coact inh – ER-alpha (human) coactivator binding inhibition; P03372; inhibition, % at 25.6 µM; TR-FRET ER-alpha LBD / SRC-1 peptide, estradiol-bound; AID 629; 86,000 compounds, 1.7% hits; in the data active = inhibition above about 50%;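 also: 0% = receptor plus peptide control and 100% = peptide only without receptor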
Smad3 inh – inhibitors of human Smad3 transcription factor binding; P84022; TR-FRET Smad3/Dy647-FoxH1 peptide binding, europium anti-His; inhibition, % at 25 µM; 88,000 compounds, 0.29% hits;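 active = compounds that reduce the energy-transfer binding signal between the protein and its labelled peptide by more than half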;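 also: 0% = Smad3 plus labelled peptide maximal FRET and 100% = peptide-only background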
ERb SRC1 inh – ER-beta (human) coactivator binding inhibition; inhibition, % at 25.6 µM; TR-FRET ER-beta LBD / SRC1-Cy5 peptide binding; receptor agonist-loaded with 1 µM estradiol; Q92731; 86,000 compounds, 1.3% hits;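 active = compounds whose percent inhibition of the receptor-coactivator binding signal exceeds about 50% in the single-dose screen, limit read from the data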;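 also: 0% = receptor plus peptide wells without compound and 100% = peptide-only wells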
Target sequence (Q92731 whole entry, looked up, the tested form may be a part): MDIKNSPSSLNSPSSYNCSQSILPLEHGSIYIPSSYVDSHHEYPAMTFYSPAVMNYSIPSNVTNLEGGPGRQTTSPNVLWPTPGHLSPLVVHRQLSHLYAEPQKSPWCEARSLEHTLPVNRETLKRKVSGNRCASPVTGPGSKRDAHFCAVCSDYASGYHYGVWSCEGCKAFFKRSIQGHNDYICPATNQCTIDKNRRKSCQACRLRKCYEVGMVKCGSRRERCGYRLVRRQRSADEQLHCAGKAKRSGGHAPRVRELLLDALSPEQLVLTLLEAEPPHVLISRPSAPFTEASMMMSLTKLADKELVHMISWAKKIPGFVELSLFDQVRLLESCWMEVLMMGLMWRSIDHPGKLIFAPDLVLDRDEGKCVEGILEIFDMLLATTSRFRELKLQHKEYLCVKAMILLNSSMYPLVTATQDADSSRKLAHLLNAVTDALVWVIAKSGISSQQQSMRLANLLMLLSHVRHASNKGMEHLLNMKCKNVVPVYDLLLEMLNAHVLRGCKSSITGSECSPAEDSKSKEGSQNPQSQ
ERa SRC1 pot – ER-alpha (human) coactivator binding potentiation; 86,000 compounds, 1.3% hits; coactivator binding (% of control), % at 25.6 µM; TR-FRET ERalpha-LBD/SRC-Cy5 coactivator binding, 2 h; 100 = basal binding, no effect; in the data active = activity above about 200%;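 also: binding measured in presence of low estradiol as agonist stimulus; 0% = peptide alone without receptor and 100% = receptor with peptide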
MRP-1 activ – MRP-1 activation | H69AR cells + doxorubicin, viability rescue, CellTiter-Glo | viability increase, % at 10 µM | 140,000 compounds, 0.61% hits;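 active = viability gain under doxorubicin at or above a set limit, the compound median plus 3 SD, cut at about 4.7% in these data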;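 also: MRP-1 overexpressing cells given doxorubicin 25 µM after compound pretreatment; 18-22 h compound pretreatment then 72 h with doxorubicin before readout; 0% = doxorubicin-only wells and 100% = vehicle-treated cells without doxorubicin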
MRP reversal – reverses drug resistance mediated by MRP; H69AR cells + 2 uM doxorubicin, CellTiter-Glo, 72 h; differential viability (reversal), % at 10 µM; 85,000 compounds, 0.04% hits; AID 602;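 active = viability drop by adding the cancer drug above about 55%, with treated viability meeting a 40% cutoff, limit read from the data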;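 also: viability without doxorubicin minus viability with 2 µM doxorubicin for each compound; larger differential means the compound sensitizes cells more to doxorubicin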
The depositor's hits bear a star; . = not tested or not shown; [ ] = dose if it differs, or a comment.

SMILES	ERa coact inh	Smad3 inh	ERb SRC1 inh	ERa SRC1 pot	MRP-1 activ	MRP reversal
CCn1ncc(/C=C2/CC3C4CC=C5CC(O)CCC5(C)C4CCC3(C)C2=O)c1C (configuration not stated)	-32	-421	7	542*[fluorescence artefact?]	.	3
COc1cc2c(cc1OC)[C@]13CC[N@+]4(C)CC5=CCO[C@@H]6CC(=O)N2[C@@H]1[C@@H]6[C@@H]5C[C@]34O	.	93*	.	.	.	.
O=C(O)c1cccc([As]=[As]c2cccc(C(=O)O)c2)c1 (configuration not stated)	.	55*	.	.	.	.
O=C1N[C@]2(CN3CCC2CC3)C(=O)N1CN(Cc1ccccc1)c1ccccc1	.	-4	.	.	.	.
Cc1nc2c(=O)n(C)c(=O)nc-2n(C)n1	-8	80*	-8	108	-8	0
C[C@H]1CCC[C@@H](O)CCC/C=C/c2cc(O)cc(O)c2C(=O)O1	3	1	7	466*	-2	2
O=C1CC(N2CCC(n3c(=O)[nH]c4ccccc43)CC2)C(=O)N1c1ccc(F)cc1 (configuration not stated)	-6	3	6	110	6.2*	3
O=C(O)[C@H]1[O][Sb][O][C@@H](C(=O)O)C1O (some centres not stated)	.	20	.	.	.	.
CCNCCC1(CC)C(=O)NC(=O)NC1=O	.	-4	.	.	.	.
Cc1ccc(S(=O)(=O)Cc2ccc(C(=O)N3CCC4(CC3)OCCO4)o2)cc1	51*	-3	56*	49	-2	2
CC1CCC/C=C/C2CC(O)CC2C(O)/C=C/C(=O)O1 (configuration not stated)	0	3	-6	100	-4	-2
O=[As](O)(O)c1ccc(Cc2ccc([As](=O)(O)O)cc2)cc1	.	79*	.	.	.	.
O=C1NC(=O)C(=Cc2cn(CCOc3ccc4c(c3)OCO4)c3ccccc23)C(=O)N1	84*[fluorescence artefact?]	8	60*[fluorescence artefact?]	131	-2	2
C[C@H]1CC[C@]2(NC1)O[C@H]1C[C@H]3[C@H]4CC=C5C[C@@H](O)CC[C@]5(C)[C@@H]4CC[C@]3(C)[C@H]1[C@@H]2C	.	11	.	.	.	.
O=C(O)C[C@@H]1OCC=C2CN3CC[C@]45c6ccccc6N[C@H]4[C@H]1[C@H]2C[C@H]35	.	-14	.	.	.	.
O=C1NC(=O)N(c2ccc3c(c2)OCO3)C(=O)/C1=C/c1ccc(N2CCCC2)o1	.	.	.	.	0	.
N#Cc1c(/N=C/c2c(O)n(Cc3ccco3)c(=O)[nH]c2=O)sc2c1CCCC2	45	23	75*	86	-2	-12
CN1C[C@@H](C(=O)N[C@@]2(C)O[C@@]3(O)[C@H]4CCCN4C(=O)[C@@H](Cc4ccccc4)N3C2=O)C=C2c3cccc4[nH]cc(c34)C[C@@H]21	.	20	.	.	.	.
O=C(O)/C=C/c1ccc[c]([Sb](=[O])([OH])[OH])c1	.	90*	.	.	.	.
CCOC(=O)[C@@H]1[C@H]2c3ccccc3-c3ccccc3[C@@H]2C[C@H]1O	.	18	.	.	.	.
CCOc1ccccc1-n1c(O)c(C=NCc2ccc3c(c2)OCO3)c(=O)[nH]c1=O	-26	7	-19	100	0	21
COC(=O)[C@@H]1c2cc3c(c(O)c2[C@@H](O)C[C@]1(C)O)C(=O)c1c(O)cc2c(c1C3=O)O[C@H]1O[C@]2(C)[C@@H](O)[C@H](N(C)C)[C@H]1O	.	27	.	.	.	.
CC1(C)CC(=O)C(C2(O)C(=O)NC(=O)NC2=O)=C(O)C1	-8	65*[fluorescence artefact?]	-6	121	0	5
CN(C)C(=O)Oc1ccc(OC(=O)c2ccccc2)cc1	-35	1	-29	107	8.2*	-27
CC1(C)[C@@H]2CC[C@@]1(C)CN(CCC[N+](C)(C)C)C2	.	30	.	.	.	.
SMILES	ERa coact inh	Smad3 inh	ERb SRC1 inh	ERa SRC1 pot	MRP-1 activ	MRP reversal
Nc1ccccc1N=Cc1c(O)n(CCC2=CCCCC2)c(=O)[nH]c1=O	57*	1	30	140	-6	.
CN(C(=O)Oc1ccc(C(=O)c2ccc(Cl)cc2)cc1)c1ccccc1	.	.	.	.	-1	.
COc1cc2c(cc1OC)[C@]13CCN4CC5=CCO[C@@H](CC(=O)O)[C@H]([C@H]5C[C@H]41)[C@@H]3N2	.	88*	.	.	.	.
O=c1[nH]cnc2[nH]cc(CN3CCCCC3)c12	.	78*	.	.	.	.
CCn1nc(-c2ccccc2)nc2c(=O)n(C)c(=O)nc1-2	.	.	.	.	-1	.
COc1cc2c(cc1OC)[C@@]13CCN4CC5=CCO[C@H]6CC(=O)N2[C@H]1[C@H]6[C@H]5C[C@H]43	.	.	.	.	-1	.
O=C(Nc1ccc(F)cc1)c1c(O)c2c(n(Cc3ccccc3)c1=O)CCCC2	.	.	.	.	9.0*	.
N=C(N)n1cc(/C=N/N=C(N)N)cn1	.	-15	.	.	.	.
CC1(C)CC(=N[N-]C(N)=[SH+])CC(C)(C)N1.CC1(C)CC(=N[N-]C(N)=[SH+])CC(C)(C)N1.[Ni]	.	68*	.	.	.	.
COc1cc2cc(c1Cl)N(C)C(=O)C[C@H](OC(=O)C(C)C)[C@]1(C)O[C@H]1[C@@H](C)[C@H]1C[C@](O)(NC(=O)O1)[C@@H](OC)/C=C\C=C(\C)C2	.	4	.	.	.	.
Nc1ccnn1C1CCNCC1	96*[fluorescence artefact?]	19	95*[fluorescence artefact?]	43	-1	15
COC(=O)c1c(C)ccc2c(O)c3c(cc12)C(=O)c1c2c(cc(O)c1C3=O)[C@@]1(C)O[C@@](C)(O2)[C@@H](O)[C@H](N(C)C)[C@H]1O	.	94*	.	.	.	.
Oc1ccc([C@H](O)[C@@H]2CCCCN2)cc1O	.	1	.	.	.	.
CN1CCC(n2nccc2N)CC1	-9	-9	7	130	-1	-10
O=c1[nH]c(=O)n(CCc2ccccc2)c(O)c1C=NCc1ccc2c(c1)OCO2	55*[fluorescence artefact?]	9	36	267*[fluorescence artefact?]	-3	0
O=C(NCP(=O)(O)O)c1cccnc1	.	-1	.	.	.	.
C[C@]12CC[C@H](O[C@@H]3O[C@H](CO)[C@@H](O)[C@H](O)[C@H]3O)C[C@@H]1CC[C@@H]1[C@@H]2CC[C@]2(C)[C@@H](C3=CCOC3=O)CC[C@@]12O	.	56*	.	.	.	.
CC1=NN(c2ccc(S(=O)(=O)O)cc2C)C(=[OH+])[C@@H]1N=Nc1cc(S(=O)(=O)O)ccc1C(=O)O.O.[Cr]	.	11	.	.	.	.
O=c1[nH]c(=O)n(CCC2=CCCCC2)c(O)c1C=Nc1cccc(F)c1	20	15	10	254*	-3	-12
C[C@]12CCC(=O)C=C1C[C@H](O)[C@@H]1[C@@H]2CC[C@@]2(C)[C@H]1CC[C@]2(C)O	.	38	.	.	.	.
CC(C)(O)/C=C/C(=O)[C@](C)(O)[C@H]1[C@H](O)C[C@@]2(C)[C@@H]3CC=C4[C@H](C=C(O)C(=O)C4(C)C)[C@@]3(C)C(=O)C[C@]12C	.	-5	.	.	.	.
Nc1nc2c(c(=S)[nH]1)[n]([Hg][c]1cc([N+](=O)[O-])ccc1O)c[n+]2[C@H]1O[C@H](CO)[C@@H](O)[C@@H]1O	.	46	.	.	.	.
CC[C@@H](CO)NC(=O)[C@@H]1C=C2c3cccc4c3c(cn4C)C[C@H]2N(C)C1	27	7	51*[fluorescence artefact?]	43	-1	6
